Hit rate of the full screen: of about 2,100 compounds, about 760 (36%) were called active.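 How the source made its calls: active means thallium-flux fluorescence traces judged by eye to show enhanced or reduced glutamate response, manual score 1 or -1, so both directions (some results past the limit were not filed as active); inactive means the rest, including fluorescent or raised-baseline compounds.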 Only a sample is shown.
assay: thallium influx changes without GIRK channels – cell-based, HEK-293 rmGlu8, no GIRK, thallium flux, counter-screen for GIRK activator project, confirmation (AID 623868); conditions: thallium flux fluorescence, at 10 µM, actives lie on both sides, codes: 1 enhancer, -1 blocker, 0 none, thallium stimulus containing EC20 glutamate;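 further: extra codes mark interference with 3 for fluorescent and 4 for baseline rise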

Compound | manual score
CC(=O)Oc1ccc2c(c1)Oc1cc(OC(C)=O)ccc1C21OC(=O)c2ccccc21 | 3 (inactive)
Cc1cc(C)c(NC(=O)c2ccc(S(=O)(=O)N(C)C)cc2)c(C)n1 | 0 (inactive)
COc1ccc(/C=N/n2c(SC)nnc2-c2ccccc2)c(OC)c1OC | -1 (active)
CCOC(=O)C1CCN(C(=O)NC23CC4CC(CC(C4)C2)C3)CC1 | 0 (inactive)
O=C(NC(=S)N1CCc2ccccc21)c1ccccc1Br | 1 (active)
CCCCn1c(SC(C)C(N)=O)nc2cc(C(=O)OC)ccc2c1=O (centres undefined) | 1 (active)
CC(Cc1cccs1)NC(=O)Nc1ccc(Cl)cc1 (centres undefined) | 0 (inactive)
COc1cccc(NC(=O)Cn2cc3c(n2)CCCCC3)c1 | 0 (inactive)
Cc1cccc(C(=O)NC(=S)NNC(=O)c2cccs2)c1 | 1 (active)
Cc1cccn2c(=O)c3cc(C#N)c(=NC(=O)c4cccnc4)n(CC4CCCO4)c3nc12 (centres undefined) | 3 (inactive)
Cc1ccc(SC(C)C(=O)Nc2ccc(S(=O)(=O)N3CCOCC3)cc2)cc1 (centres undefined) | 0 (inactive)
Cc1cccc(NC(=S)N2CCC(C(=O)c3ccc(F)cc3)CC2)c1C | 0 (inactive)
CCOC(=O)c1ccc(NC(=S)NC2CCCC2)cc1 | 0 (inactive)
O=C(NC(=S)N1CCCc2ccccc21)c1ccc(Cl)cc1 | 1 (active)
CC1Oc2ccccc2C=C1/C=N/NC(=O)c1ccccc1 (centres undefined) | 0 (inactive)
CSC(=O)NC12CC3CC(CC(C)(C3)C1)C2 | 0 (inactive)
Oc1[nH]c2ccccc2c1N=Nc1nc2ccccc2s1 | 1 (active)
COc1ccccc1C(=O)NNC(=S)NC(=O)c1sc2ccccc2c1Cl | 1 (active)
COc1ccc(-c2c3c([nH]c(=S)c2C#N)CCC3)cc1 | 1 (active)
CCC(C)NC(=O)CSc1nc2ccccc2c(=O)n1Cc1ccc(OC)cc1 (centres undefined) | 1 (active)
O=C(NC(=S)NNC(=O)c1cccs1)c1ccc(Br)o1 | 1 (active)
Cc1ccccc1C(=O)NC(=S)Nc1sc2c(c1C#N)CCCC2 | 0 (inactive)
N#Cc1c(-c2ccco2)nc(SCc2ccc(F)cc2)[nH]c1=O | -1 (active)

Compound | manual score
CCOC(=O)c1nn(-c2ccc(F)cc2)c(C)c1C(C)=O | 0 (inactive)
Cc1ccc(CN2C3=NCCCN3c3ccccc32)cc1 | 0 (inactive)
CNC(=S)N/N=C/c1ccc(C(C)C)cc1 | 1 (active)
CCOc1ccc(C(C)=O)cc1N1C(=O)C2C(C1=O)C1C=CC2C12CC2 (centres undefined) | 0 (inactive)
COc1ccc(NC(=S)NC(NC(=O)/C=C/c2ccccc2)C(Cl)(Cl)Cl)cc1 (centres undefined) | 0 (inactive)
COc1ccc(CCC(=O)NCc2cnn(C)c2)cc1 | 0 (inactive)
CCN(CC)CCn1c(=S)[nH]c2cc(Cl)ccc2c1=O | 0.5 (inactive)
CCOc1ccc(N2C(=O)CC(SC(=NC)Nc3ccc(F)cc3)C2=O)cc1 (centres undefined) | 0 (inactive)
CCOC(=O)c1ccc(CNCc2ccc(Br)cc2)cc1 | 0 (inactive)
CCOc1ccccc1N1CCN(C(=S)NC(=O)C23CC4CC(CC(C4)C2)C3)CC1 | 0.5 (inactive)
N#Cc1ccsc1NC(=O)CN1CCN(c2ccc(O)cc2)CC1 | 0 (inactive)
Cc1ccc(Cn2c(SCC(=O)NCC3CCCO3)nc3c(sc4ccccc43)c2=O)cc1 (centres undefined) | 0 (inactive)
COC(=O)Nc1nnc(Cc2ccc(Cl)cc2)s1 | 0 (inactive)
COc1ccc(/C=N/n2c(-c3cccs3)n[nH]c2=S)cc1 | 1 (active)
N=c1n(CCN2CCCCC2)c2ccccc2n1CC(O)COc1ccccc1 (centres undefined) | 0 (inactive)
CCc1ccccc1N(C)C(=O)CCc1nc(-c2ccc(C)cc2)no1 | 0 (inactive)
Cc1sc2nc(C3CC3)nc(SCC(=O)N3CC(=O)Nc4ccccc43)c2c1C | 1 (active)
COc1ccc(-c2onc(C)c2-c2ccc(C(=O)OC(C)C)o2)c(O)c1 | 0 (inactive)
COC(=O)c1nc(NC(C)=O)n[nH]1 | 0 (inactive)
CCCc1nnc2n1N=C(c1ccc(OC)c(OC)c1)CS2 | -0.5 (inactive)
C=C(C)C1CC=C(C)/C(=N/NC(=S)Nc2ccccc2)C1 (centres undefined) | 0 (inactive)
CN(CCC#N)C(=O)CSc1ncnc2sc(-c3ccccc3)cc12 | 0 (inactive)
O=C(Nc1nnc(-c2ccccc2Cl)o1)c1nc2ccccc2s1 | 1 (active)

Compound | manual score
Oc1oc(-c2cccc3ccccc23)nc1/C=N/c1nccs1 | 1 (active)
CCOC(=O)c1c(C)[nH]c2c1cc(O)c1ccccc12 | 0 (inactive)
CC1=C(C(=O)OCC2CCCO2)C(c2ccc(C)o2)C2=C(CC(c3ccc(F)cc3)CC2=O)N1 (centres undefined) | -1 (active)
O=c1c2c(nc3c(-c4ccccc4)c[nH]n13)CCCC2 | 1 (active)
Cc1nnc(NC(=O)CCSc2ccccc2)s1 | 0 (inactive)
Cc1occc1C(=O)Nc1cccc(C(F)(F)F)c1 | 0 (inactive)
COc1cc(C(=O)NC2CC3CCCC(C2)N3CC(=O)Nc2ccccc2)cc(OC)c1OC (centres undefined) | -1 (active)
Cc1cc(C=C2C(=O)c3ccccc3C2=O)c(C)n1-c1ccccc1 | 3 (inactive)
Cc1cccc(NC(=S)NC(=O)c2cccs2)n1 | 1 (active)
COc1cccc(NC(=O)CSc2nc(N)cc(N)n2)c1 | 0 (inactive)
Cc1ccc(C(=O)NNC(=S)NC(=O)COc2ccccc2)cc1 | 1 (active)
CN(c1ccccc1C(=O)Nc1ccccc1C(=O)NCc1ccco1)S(C)(=O)=O | 0 (inactive)
COc1ccc(C)cc1NC(=O)C(=O)NNC(=O)c1ccco1 | 1 (active)
CC(C)Sc1oc(-c2ccco2)nc1S(=O)(=O)c1ccccc1 | 0 (inactive)
Cc1ccccc1C(=O)NNC(=S)NC(=O)c1ccc(Cl)cc1Cl | 1 (active)
CCC(=O)Nc1ccc2c(c1)ncn2-c1ccc(OC)cc1 | 0 (inactive)
CCSc1ccccc1C(=O)Nc1cccnc1 | 0 (inactive)
Clc1cccc(CSc2nc3ccncc3[nH]2)c1 | 0 (inactive)
CCn1c(NC(=O)Nc2cccc(C)c2C)cc2sccc21 | 0 (inactive)
Cc1ccc(C2CC2c2n[nH]c(=S)n2-c2ccc(C)cc2)cc1 (centres undefined) | 1 (active)
CCc1ccc(Nc2nc3ccccc3c(=O)s2)cc1 | 1 (active)
O=C(COc1ccc(Cl)cc1Cl)NC(=S)N1CCCc2ccccc21 | 1 (active)
COc1ccc(C)cc1S(=O)(=O)Nc1cccc(Cl)c1Cl | 0.5 (inactive)

— PubChem BioAssay AID623868 (Vanderbilt High Throughput Screening Facility, 2012)
